An excerpt weighted towards active compounds, which were near 3.8% of everything screened.
HSF1 activator = HSF-1 activators, primary screen, NIH3T3-HGL cells, MG132 stress, luminescence, single point. NIH3T3-HGL HSF-1 luciferase reporter, 8 h; 100% = twice DMSO control signal. activation, % at 9 µM. 300,000 compounds, 1.7% hits. AID 504408, 2011;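 active means mean replicate activation of at least 50% with a set share of replicates each reaching 50%; inconclusive means only one of those two conditions met; inactive means mean below 50% and too few replicates reaching it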;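 further: 0% = median of the neutral control wells and 100% = twice that signal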
Wnt act = Wnt/beta-catenin pathway activators, primary screen, cell-based, plate reader, single point. AID 743398, 2014. 300,000 compounds, 1.2% hits. activation, % at 9.35 µM. Wnt/beta-catenin reporter cell assay, activator; in the data active means activation above about 30%, passing the limit was not always enough; inconclusive means no clear call, values can overlap the other calls;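 further: 0% = neutral control wells and 100% = positive control wells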
HSF1 inh = HSF1 inhibitors in luciferase reporter cells, primary screen, cell-based, NIH3T3, luminescence | NIH3T3-HGL HSE-luciferase, MG132-induced, luminescence 8 h; active compounds read low | activity change, negative = inhibition, % at 7.5 µM (by protocol) | 300,000 compounds, 0.77% hits;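 active means more than half of replicate wells show activity change below -50%, luminescence cut by over half; inconclusive means some wells, but at most half, below -50%; inactive means no replicate well below -50%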;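 further: luciferase reports HSF-1 transcriptional activity via heat shock element; 0% = median of DMSO wells and -100% = zero luminescence signal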
MITF act = activators of MITF-driven TRPM1 promoter reporter, primary screen, cell-based, SK-MEL-5, luciferase, single point; activation, % at 12.5 µM; 300,000 compounds, 0.75% hits; SK-MEL-5 TRPM1-promoter luciferase, 24 h; % of positive control, neutral wells = 0;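 active means mean activation of at least 80% with every replicate also reaching 80%; inconclusive means mean reaches 80% but some replicate falls short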;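 further: 0% = neutral control wells and 100% = parthenolide positive control wells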
esBAF inh = Bmi1 luciferase reporter increase in mESCs, primary screen, esBAF inhibitor project, mouse ES cells, Bmi1 luciferase knock-in, single point | reporter increase, % at 12.5 µM | AID 602393, 2012 | 350,000 compounds, 2% hits | 24 h; 100% = twice the neutral-well signal; in the data active means activation above about 40%; inconclusive means no clear call, values can overlap the other calls;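 further: 0% = median of the plate's neutral control wells and 100% = double that signal; a rise in the Bmi1 reporter signal indicates esBAF inhibition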
* marks the source's active call; other numbers are inactive results; ? = inconclusive; . = no result shown.

SMILES	HSF1 activator	Wnt act	HSF1 inh	MITF act	esBAF inh
CCOC(=O)c1sc2nc3c(cc2c1N)COC(C)(CC)C3 (configuration not stated)	49	58*	18	.	10
S=c1[nH]nc(-c2ccncc2)n1/N=C/C=C/c1ccccc1	4	6	6	.	.
O=C(CCN1CCC(c2ccccc2)C1)c1cccs1 (configuration not stated)	19	6	2	4	.
Cc1cccc(NC(=S)NC(=O)c2ccc(Br)o2)c1C	92*	-1	44	9	.
Cc1cnn(-c2cc(N/N=C/c3cccc(F)c3)ncn2)c1	56*	-1	17	21	.
N#CCC(=O)Nc1ccc(C(=O)OCC(=O)c2ccc3c(c2)OCCO3)cc1	-3	27	4	43	68*
Cc1ccc(C(=O)OCC(=O)c2c[nH]c3ccccc23)cc1	-15	9	4	44	.
CCCCN1CC(O)=C(c2nc3ccccc3[nH]2)C1=N	36	22	1	65	58*
N#C/C(C(=O)NCc1ccco1)=C1/SC(Cc2ccc(Cl)cc2)C(=O)N1c1ccccc1 (configuration not stated)	.	1	.	.	-1
COc1ccc(C(=O)/C=C/C(=O)N(CC(=O)NC2CCCCC2)Cc2ccccc2OC)c(O)c1	38	-1	15	-102	.
Cc1cc(C)nc(NC(=O)CSc2nc3ccccc3s2)n1	3	0	-2	42	31
CC1Cc2ccccc2N1C(=O)CSc1ncc(-c2ccc(F)cc2)n1C (configuration not stated)	67*	59*	49	42	12
COc1cccc(C2CC(c3ccccc3)n3ncnc3N2)c1 (configuration not stated)	-82	-3	-77*	8	-5
O=C(c1ccc2c(c1)OCO2)N1C[C@H]2[C@@H](c3ccccc31)[C@@H](CO)N2Cc1ccccc1Cl	.	.	.	.	2
O=C(NCc1ccc(Cl)cc1)c1ccc(Cl)cc1[N+](=O)[O-]	-12	0	0	9	-8
CO[C@H]1CN(C)C(=O)c2cc(NC(=O)NC(C)C)ccc2OC[C@H](C)N(Cc2ccc(-c3ccccn3)cc2)C[C@@H]1C	.	.	.	.	142*
C[C@H](CO)N1C[C@H](C)[C@H](CN(C)S(C)(=O)=O)Oc2c(NS(=O)(=O)c3ccc(F)cc3)cccc2C1=O	.	.	.	.	-5
Nc1nnc(SCc2c(F)cccc2Cl)s1	77*	12	45	.	.
c1ccc(CSc2nnc(-c3ccco3)o2)cc1	16	26	12	.	.
CO[C@H]1CN(C)C(=O)c2cc(NC(=O)c3ccccc3)ccc2OC[C@@H](C)NC[C@@H]1C	.	.	.	.	1
CN(C)/C=C/C(=O)c1ccc(-n2cccc2)cc1	-14	54*	-5	42	.
CCOc1ccc(N(CC(=O)Nc2ccc(OC)cc2)S(C)(=O)=O)cc1	16	-1	8	.	33
O=C1c2ccccc2C(=O)N1CCc1c[nH]c2ccccc12	43	5	15	111*	.
CO[C@@H]1CN(C)C(=O)c2ccc(NC(=O)Cc3ccccc3)cc2OC[C@H](C)N(C(=O)c2ccccc2F)C[C@H]1C	.	.	.	.	-2
Cc1ccc(S(=O)(=O)N[C@H]2CC[C@H](CC(=O)NCc3ccc(Cl)c(Cl)c3)O[C@H]2CO)cc1	.	.	.	.	7
SMILES	HSF1 activator	Wnt act	HSF1 inh	MITF act	esBAF inh
COc1ccc(/C(N)=N/OC(=O)c2ccc3ccccc3c2)cc1OC	.	3	.	.	13
Cc1ccc(Nc2nc(C)cs2)cc1	10	58*	0	55	20
CC1=C/C(=C\c2ccc(Br)o2)C(=O)O1	18	-4	-2	-5	.
COCCNC(=O)C(c1ccncc1)N(C(=O)c1sc(C)nc1C)c1cccc(C)c1 (configuration not stated)	75*	-2	32	.	.
Cc1c(OCC(=O)OC(C)(C)C)ccc2c3c(c(=O)oc12)CCC3	11	2	5	33	3
CN1CCN(C(=O)[C@@H]2[C@@H](CO)[C@@H]3Cn4c(ccc(-c5cccnc5)c4=O)[C@@H]3N2CC2CC2)CC1	.	.	.	.	1
O=[N+]([O-])c1ccccc1/C=C/c1ccc2ccccc2n1	98*	12	52	75	52*
O=C(NCc1ccccc1)c1nc(S(=O)(=O)Cc2ccccc2)ncc1Cl	147*	-6	174	-48	-8
Cc1ccc2nc(NC(=O)COC(=O)c3ccccn3)sc2c1	9	12	5	44	.
CC1=CCC(C(=O)O)C(C(=O)Nc2ccc(-c3nc4ccc(C)cc4s3)cc2)C1 (configuration not stated)	-37	58*	-29	14	-20
Cc1ccc(-c2ccc(=O)n(CCC(=O)NCCN3CCCCC3C)n2)cc1 (configuration not stated)	-80	2	-75*	6	4
S=C(NCc1ccccn1)Nc1ccc(Cl)cc1Cl	44	.	27	28	49*
COc1ccc(OC)c2sc(N3CCc4ccccc4C3)nc12	128*	7	100	33	.
C=CCN1N=C(/C=C/c2ccc(C)cc2)CCC1=O	42	6	27	53	56*
CCCOc1ccc(-c2nc(=S)[nH][nH]2)cc1	-2	0	2	57	28
COc1ccc(OCc2cc(C(=O)N(C)CCC3CCOCC3)no2)c(Cl)c1	77*	22	38	68	58*
CC(C)C[C@@H](CSc1ccccc1)N1CCN(CC(C)C)CCC1=O	-10	43*	-1	103*	50*
O=C(NCc1ccccn1)[C@@H]1[C@@H](CO)[C@@H]2Cn3c(ccc(C4=CCCC4)c3=O)[C@H]1N2Cc1cccnc1	.	.	.	.	-2
Cc1ccc(Nc2cc(-n3cccn3)ncn2)c(C)c1	52*	23	41	75	?
Cc1ccnc(NC(=O)c2cc3ccccc3oc2=O)c1	67*	5	26	16	.
CCCCc1ccc(NC(=O)Nc2cccnc2)cc1	33	12	15	62	51*
COc1ccc(CNC(=O)c2nc(S(=O)(=O)Cc3ccccc3)ncc2Cl)cc1	248*	-5	227	-68	10
O=C(O)CCC(=O)N1CCN(c2nc3ccccc3s2)CC1	20	7	-3	-9	0
COc1cc([N+](=O)[O-])ccc1NC(=O)Nc1ccc2c(c1)OCCO2	17	5	14	38	.
Nc1c(C(=O)Nc2ccc3c(c2)OCCO3)nnn1Cc1ccc(Cl)cc1	41	44*	22	130*	114*
C[C@H]1CN([C@@H](C)CO)C(=O)c2cccc(NC(=O)Nc3ccc(F)cc3)c2O[C@@H]1CN(C)Cc1ccc(Cl)c(Cl)c1	.	.	.	.	2
C=C1SC(=Nc2c(C)cccc2Cl)N(C(=O)c2sc3ccccc3c2Cl)C12CCCCC2	9	-8	5	4	-6

Bioassay records from PubChem BioAssay.
